Ten molecules from the supplement of paper PMC4022240 can be followed below.

± gives the standard deviation.

What all share (experiment): peptide microarray binding signal (635 nm), min-max normalized on array (fraction of array maximum); higher = stronger binding
Holding throughout (details): peptide region: H2B 7-19

Experiment [1] addresses T1, HaloTag-ATRX ADD domain (163-292).
T1 chain: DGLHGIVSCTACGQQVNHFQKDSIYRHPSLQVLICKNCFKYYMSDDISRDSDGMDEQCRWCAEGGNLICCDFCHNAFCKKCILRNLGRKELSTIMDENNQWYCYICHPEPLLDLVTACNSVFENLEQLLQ
As for the experimental part: (§1)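 Histone 13-mer peptides were synthesized as cellulose conjugates with a C-terminal 20-atom PEG linker and printed in triplicate on nitrocellulose. The sequence given is the unmodified backbone; PTMs (Kme1/2/3, Kac, Sph/Tph, Rme/Rme2a/Rme2s, Rcit) are listed in the label and the 'peptide modifications' condition. Slides were probed at 4 °C for 1 h with biotin-labelled (HQ)5-HaloTag reader fusions (ATRX-ADD, ING2-PHD) then streptavidin-Alexa647, or with rabbit histone antibodies then anti-rabbit Alexa647. The mean 635 nm signal of the triplicate spots was scaled 0-1 between the lowest and highest values on each array.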

Experiment [2] addresses HaloTag-ING2 PHD (mouse Ing2 200-280). As for the experimental part:
as §1

Experiment [3] has as its target anti-H3K4me3 antibody ab8580. Here is the method: as §1
In experiment [4] the target is anti-H3K9me3 antibody ab8898. As for the experimental part: as §1
Setting [5] is: peptide modifications: H2BK15ac, binder concentration: 1:2,000 dilution.
Setting [6] is: peptide modifications: H2BK15ac, binder concentration: 1:10,000 dilution.
[7] abbreviates: peptide modifications: H2BK12ac, binder concentration: 1:2,000 dilution.
[8] abbreviates: peptide modifications: H2BK12ac, binder concentration: 1:10,000 dilution.
Setting [9] is: peptide modifications: H2BK11ac H2BS14ph H2BK16ac, binder concentration: 1:2,000 dilution.
[10] abbreviates: peptide modifications: H2BK11ac H2BS14ph H2BK16ac, binder concentration: 1:10,000 dilution.
Setting [11] is: peptide modifications: H2BK16ac, binder concentration: 1:2,000 dilution.
[12] abbreviates: peptide modifications: H2BK16ac, binder concentration: 1:10,000 dilution.
Where [13] appears, read: peptide modifications: H2BK12ac H2BS14ph H2BK15ac, binder concentration: 1:2,000 dilution.
Where [14] appears, read: peptide modifications: H2BK12ac H2BS14ph H2BK15ac, binder concentration: 1:10,000 dilution.
Where [15] appears, read: peptide modifications: H2BK11ac, binder concentration: 1:2,000 dilution.
Setting [16] is: peptide modifications: H2BK11ac, binder concentration: 1:10,000 dilution.
Setting [17] is: peptide modifications: H2BK11ac H2BS14ph H2BK15ac, binder concentration: 1:2,000 dilution.
Setting [18] is: peptide modifications: H2BK11ac H2BS14ph H2BK15ac, binder concentration: 1:10,000 dilution.
Where [19] appears, read: peptide modifications: H2BK12ac H2BK16ac, binder concentration: 1:2,000 dilution.
Setting [20] is: peptide modifications: H2BK12ac H2BK16ac, binder concentration: 1:10,000 dilution.
[21] abbreviates: peptide modifications: H2BK12ac H2BS14ph H2BK16ac, binder concentration: 1:2,000 dilution.
The mark [22] stands for this setting: peptide modifications: H2BK12ac H2BS14ph H2BK16ac, binder concentration: 1:10,000 dilution.
Setting [23] is: peptide modifications: H2BS14ph H2BK15ac H2BK16ac, binder concentration: 1:2,000 dilution.
The mark [24] stands for this setting: peptide modifications: H2BS14ph H2BK15ac H2BK16ac, binder concentration: 1:10,000 dilution.

B1: H2B 7-19 A P A P K K G S Kac K A V T (peptide)
chain: APAPKKGSKKAVT
As to B1, the “peptide microarray binding signal” value stood at 0.00238 ± 6.4e-05 in experiment [1] (peptide modifications: H2BK15ac, binder concentration: 50 nM); 0.00448 ± 0.00011 in experiment [1] (peptide modifications: H2BK15ac, binder concentration: 500 nM); 0.00561 ± 0.00014 in experiment [2] (peptide modifications: H2BK15ac, binder concentration: 10 nM); 0.0039 ± 0.00027 in experiment [2] (peptide modifications: H2BK15ac, binder concentration: 100 nM); 0.00308 ± 0.00021 in experiment [3] (setting [5]); 0.000742 in experiment [3] (setting [6]). Also, the results for the “peptide microarray binding signal” value in experiment [4] (setting [5]) and in experiment [4] (setting [6]) were 0.0006645 ± 5.9e-06 and 0.000807, respectively.

B2: H2B 7-19 A P A P K Kac G S K K A V T (peptide)
chain: APAPKKGSKKAVT
B2: the “peptide microarray binding signal” value in experiment [1] (peptide modifications: H2BK12ac, binder concentration: 50 nM) was determined as 0.00335 ± 0.0001; in experiment [1] (peptide modifications: H2BK12ac, binder concentration: 500 nM), 0.0041 ± 0.00068; in experiment [2] (peptide modifications: H2BK12ac, binder concentration: 10 nM), 0.00471 ± 0.00015; in experiment [2] (peptide modifications: H2BK12ac, binder concentration: 100 nM), 0.00737 ± 0.00077; in experiment [3] (setting [7]) it was 0.000208 ± 4.5e-06; in experiment [3] (setting [8]), 0.000799 ± 1.7e-05. The “peptide microarray binding signal” value in experiment [4] (setting [7]) turned out to be 0.00116 ± 0.00021; in experiment [4] (setting [8]) it was 0.00213 ± 0.00019.

B3: H2B 7-19 A P A P Kac K G Sph K Kac A V T (peptide)
chain: APAPKKGSKKAVT
B3: the “peptide microarray binding signal” value in experiment [1] (peptide modifications: H2BK11ac H2BS14ph H2BK16ac, binder concentration: 50 nM) worked out at 0.00207 ± 8.4e-05; in experiment [1] (peptide modifications: H2BK11ac H2BS14ph H2BK16ac, binder concentration: 500 nM), 0.00281 ± 2.2e-05; in experiment [2] (peptide modifications: H2BK11ac H2BS14ph H2BK16ac, binder concentration: 10 nM), 0.00227 ± 3.4e-05; in experiment [2] (peptide modifications: H2BK11ac H2BS14ph H2BK16ac, binder concentration: 100 nM), 0.00128 ± 1.3e-05; in experiment [3] (setting [9]), 0.000396 ± 1.2e-05; in experiment [3] (setting [10]), 0.000514 ± 5.5e-06. Also, the “peptide microarray binding signal” value in experiment [4] (setting [9]) turned out to be 0.000242 ± 6.7e-06; in experiment [4] (setting [10]) it was 0.000461 ± 8.7e-06.

B4: H2B 7-19 A P A P K K G S K Kac A V T (peptide)
chain: APAPKKGSKKAVT
Take B4: the “peptide microarray binding signal” value in experiment [1] (peptide modifications: H2BK16ac, binder concentration: 50 nM) was 0.00392 ± 4.6e-05; in experiment [1] (peptide modifications: H2BK16ac, binder concentration: 500 nM) it was 0.0109 ± 0.00096; in experiment [2] (peptide modifications: H2BK16ac, binder concentration: 10 nM), 0.0037 ± 0.00013; in experiment [2] (peptide modifications: H2BK16ac, binder concentration: 100 nM) it was 0.00617 ± 0.00026; in experiment [3] (setting [11]) it was 0.00417 ± 0.00052; in experiment [3] (setting [12]), 0.00097 ± 9.9e-06. Further, the “peptide microarray binding signal” value in experiment [4] (setting [11]) stood at 0.000966 ± 4.4e-05; in experiment [4] (setting [12]) it was 0.00144 ± 7.5e-05.

B5: H2B 7-19 A P A P K Kac G Sph Kac K A V T (peptide)
chain: APAPKKGSKKAVT
Consider B5, for which the “peptide microarray binding signal” value came to 0.00266 ± 0.00014 in experiment [1] (peptide modifications: H2BK12ac H2BS14ph H2BK15ac, binder concentration: 50 nM); 0.00105 ± 0.00012 in experiment [1] (peptide modifications: H2BK12ac H2BS14ph H2BK15ac, binder concentration: 500 nM); 0.00221 ± 5.8e-05 in experiment [2] (peptide modifications: H2BK12ac H2BS14ph H2BK15ac, binder concentration: 10 nM); 0.00241 ± 8e-05 in experiment [2] (peptide modifications: H2BK12ac H2BS14ph H2BK15ac, binder concentration: 100 nM); 7.55e-05 ± 1.7e-06 in experiment [3] (setting [13]); 0.000571 ± 1.1e-05 in experiment [3] (setting [14]). Besides, the “peptide microarray binding signal” value in experiment [4] (setting [13]) was 0.000362 ± 1.3e-05; in experiment [4] (setting [14]) it was 0.00075 ± 2.1e-05.

B6: H2B 7-19 A P A P Kac K G S K K A V T (peptide)
chain: APAPKKGSKKAVT
As to B6, the “peptide microarray binding signal” value was found to be 0.00367 ± 0.00044 in experiment [1] (peptide modifications: H2BK11ac, binder concentration: 50 nM); 0.00667 ± 0.0024 in experiment [1] (peptide modifications: H2BK11ac, binder concentration: 500 nM); 0.00227 ± 7.3e-05 in experiment [2] (peptide modifications: H2BK11ac, binder concentration: 10 nM); 0.00432 ± 0.00029 in experiment [2] (peptide modifications: H2BK11ac, binder concentration: 100 nM); 0.000264 ± 1.1e-05 in experiment [3] (setting [15]); 0.000628 ± 6.7e-06 in experiment [3] (setting [16]). Also, the “peptide microarray binding signal” value in experiment [4] (setting [15]) came to 0.000408; in experiment [4] (setting [16]), 0.000519 ± 5.6e-06.

B7: H2B 7-19 A P A P Kac K G Sph Kac K A V T (peptide)
chain: APAPKKGSKKAVT
As for B7, the “peptide microarray binding signal” value in experiment [1] (peptide modifications: H2BK11ac H2BS14ph H2BK15ac, binder concentration: 50 nM) worked out at 0.00176 ± 7.1e-05; in experiment [1] (peptide modifications: H2BK11ac H2BS14ph H2BK15ac, binder concentration: 500 nM), 0.00238 ± 7.9e-05; in experiment [2] (peptide modifications: H2BK11ac H2BS14ph H2BK15ac, binder concentration: 10 nM), 0.00286 ± 8.4e-05; in experiment [2] (peptide modifications: H2BK11ac H2BS14ph H2BK15ac, binder concentration: 100 nM), 0.00149 ± 3.1e-05; in experiment [3] (setting [17]), 0.00157 ± 4.2e-05; in experiment [3] (setting [18]), 0.000742 ± 1.3e-05. The results for the “peptide microarray binding signal” value in experiment [4] (setting [17]) and in experiment [4] (setting [18]) were 0.000393 ± 1e-05 and 0.000692 ± 7.3e-06, respectively.

B8: H2B 7-19 A P A P K Kac G S K Kac A V T (peptide)
chain: APAPKKGSKKAVT
Regarding B8, the “peptide microarray binding signal” value in experiment [1] (peptide modifications: H2BK12ac H2BK16ac, binder concentration: 50 nM) is 0.0107 ± 0.00094; in experiment [1] (peptide modifications: H2BK12ac H2BK16ac, binder concentration: 500 nM), 0.00552 ± 0.0027; in experiment [2] (peptide modifications: H2BK12ac H2BK16ac, binder concentration: 10 nM), 0.00734 ± 0.00071; in experiment [2] (peptide modifications: H2BK12ac H2BK16ac, binder concentration: 100 nM), 0.0104 ± 0.0012; in experiment [3] (setting [19]) it was 0.000302 ± 2.2e-05; in experiment [3] (setting [20]) it was 0.0016 ± 0.00014. The results for the “peptide microarray binding signal” value in experiment [4] (setting [19]) and in experiment [4] (setting [20]) were 0.00136 ± 0.00029 and 0.00127 ± 8.9e-05, respectively.

B9: H2B 7-19 A P A P K Kac G Sph K Kac A V T (peptide)
chain: APAPKKGSKKAVT
As for B9, the “peptide microarray binding signal” value in experiment [1] (peptide modifications: H2BK12ac H2BS14ph H2BK16ac, binder concentration: 50 nM) was found to be 0.00194 ± 3.1e-05; in experiment [1] (peptide modifications: H2BK12ac H2BS14ph H2BK16ac, binder concentration: 500 nM), 0.00229 ± 3.3e-05; in experiment [2] (peptide modifications: H2BK12ac H2BS14ph H2BK16ac, binder concentration: 10 nM), 0.00358 ± 0.00017; in experiment [2] (peptide modifications: H2BK12ac H2BS14ph H2BK16ac, binder concentration: 100 nM), 0.00198 ± 0.00015; in experiment [3] (setting [21]) it was 0.000831 ± 0.00011; in experiment [3] (setting [22]), 0.000628 ± 6.7e-06. Moreover, the results for the “peptide microarray binding signal” value in experiment [4] (setting [21]) and in experiment [4] (setting [22]) were 0.000362 ± 6.3e-06 and 0.00075 ± 1.6e-05, respectively.

B10: H2B 7-19 A P A P K K G Sph Kac Kac A V T (peptide)
chain: APAPKKGSKKAVT
Take B10: the “peptide microarray binding signal” value in experiment [1] (peptide modifications: H2BS14ph H2BK15ac H2BK16ac, binder concentration: 50 nM) is 0.00307 ± 0.00018; in experiment [1] (peptide modifications: H2BS14ph H2BK15ac H2BK16ac, binder concentration: 500 nM) it was 0.00848 ± 0.00083; in experiment [2] (peptide modifications: H2BS14ph H2BK15ac H2BK16ac, binder concentration: 10 nM) it was 0.00525 ± 0.00091; in experiment [2] (peptide modifications: H2BS14ph H2BK15ac H2BK16ac, binder concentration: 100 nM), 0.00312 ± 7.5e-05; in experiment [3] (setting [23]) it was 0.00427 ± 0.00019; in experiment [3] (setting [24]), 0.00108. Further, the entries for the “peptide microarray binding signal” value in experiment [4] (setting [23]) and in experiment [4] (setting [24]) were 0.000876 ± 3.2e-05 and 0.00104 ± 1.1e-05, respectively.
